Methyltransferases – Primary Screen for Target Class Profiling of Small Molecule Inhibitors of Methyltransferases; purified enzyme, MTase-Glo SAH luminescence; active compounds read low; calls only at 40 µM; 25,000 tested, 3.9% active; call rule not given here
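Each enzyme was assayed with SAM and its substrate. SAH formation detected by MTase-Glo luminescence; single-point 40 uM screen[…].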
MTase-Glo counter – detection enzyme interference, methyltransferase counter-screen. shares compounds with Methyltransferases. MTase-Glo coupled enzymes, SAH conversion luminescence, no MTase. Potency, µM (highest dose often 57.3 µM), inactives show top-dose activity change, negative = inhibition, actives largely listed as inhibitors. 180 tested, 6% active. AID 1745851; active = well fitted inhibition curve with a large enough effect; inconclusive = small, poorly fitted or top-dose-only effect; also: potency is read from the fitted curve at half-maximal effect
Starred values were filed as active, the others as inactive; i = inactive; u = inconclusive; + = active, no number; [ ] = remark or other dose. This excerpt belongs to a sample that is enriched for hits. % is scaled to controls: 0 for no effect and ±100 for the full control effect.

SMILES	Methyltransferases	others
CNCCc1c[nH]c2ccc(O)cc12	i
CCOc1ccccc1NC(=O)N1Cc2ccccc2-n2cccc2C1c1cccc(Cl)c1 (stereo not given)	i
CC(C)CCNC(=O)N1Cc2ccccc2-n2cccc2C1C (stereo not given)	i
CCOC(=O)c1cccc(NC(=O)N2Cc3ccccc3-n3cccc3C2c2cccc(Cl)c2)c1 (stereo not given)	i
COc1cccc(NC(=O)N2Cc3ccccc3-n3cccc3C2c2ccc(OC)c(OC)c2)c1 (stereo not given)	i
CCC1c2cccn2-c2ccccc2CN1C(=O)NCCCOC (stereo not given)	i
CCCN(CCC)[C@@H]1CCc2cccc(O)c2C1	i
COc1ccc(-c2cc([C@H]3CN4CC[C@H]3C[C@@H]4CN)nc(C)n2)cc1OC	+	MTase-Glo counter=-6%[85.7 µM]
O=C(Nc1ccc(F)cc1)N1Cc2ccccc2-n2cccc2C1c1cccs1 (stereo not given)	i
CCCNC(=O)N1Cc2ccccc2-n2cccc2C1c1cccc(C)c1 (stereo not given)	i
CCCN1CCc2cccc3c2[C@H]1Cc1ccc(O)c(O)c1-3	+
CCOc1ccc(C2c3cccn3-c3ccccc3CN2C(=O)Nc2cc(C)ccc2OC)cc1 (stereo not given)	i
CCOC(=O)Cc1ccc(NC(=O)N2Cc3ccccc3-n3cccc3C2c2ccccc2)cc1 (stereo not given)	i
COc1ccc(C2c3cccn3-c3ccccc3CN2C(=O)Nc2ccc(F)cc2F)cc1 (stereo not given)	i
CC(=O)c1cccc(NC(=O)NC[C@H]2C[C@@H]3CCN2C[C@@H]3c2cc(-c3ccc(F)cc3)nc(C)n2)c1	+	MTase-Glo counter=u
COc1ccc(NC(=O)N2Cc3ccccc3-n3cccc3C2c2ccc(F)cc2)cc1OC (stereo not given)	i
COc1ccc(NC(=O)N2Cc3ccccc3-n3cccc3C2c2cccs2)c(OC)c1 (stereo not given)	i
CCOC(=O)c1cccc(NC(=O)N2Cc3ccccc3-n3cccc3C2c2cc(F)cc(F)c2)c1 (stereo not given)	i
CCOc1ccc(C2c3cccn3-c3ccccc3CN2C(=O)Nc2ccccc2F)cc1 (stereo not given)	i
O=C(NCc1ccc(F)cc1)N1Cc2ccccc2-n2cccc2C1c1ccc(F)cc1 (stereo not given)	i
CC(C)NC(=O)NC[C@H]1C[C@@H]2CCN1C[C@@H]2CN1CCC(Cc2ccccc2)CC1	i
COc1ccc(C2c3cccn3-c3ccccc3CN2C(=O)NCCC(C)C)cc1OC (stereo not given)	i
Cc1nccc2c1[nH]c1ccccc12	i
O=C(Nc1ccc(Br)cc1)N1Cc2ccccc2-n2cccc2C1c1ccccc1 (stereo not given)	i
Cc1cccc(C2c3cccn3-c3ccccc3CN2C(=O)Nc2ccc3c(c2)OCCO3)c1 (stereo not given)	i
SMILES	Methyltransferases	others
COc1ccc(Cl)cc1NC(=O)N1Cc2ccccc2-n2cccc2C1c1cccs1 (stereo not given)	i
Cc1ccc(C)c(NC(=O)N2Cc3ccccc3-n3cccc3C2c2ccc(N(C)C)cc2)c1 (stereo not given)	i
Cc1cccc(NC(=O)N2Cc3ccccc3-n3cccc3C2c2ccc(N(C)C)cc2)c1C (stereo not given)	i
CN(CCc1ccccn1)C[C@H]1CN2CC[C@H]1C[C@@H]2CNC(=O)Nc1ccsc1	+	MTase-Glo counter=-4%[85.7 µM]
CC[C@@H](CO)NC(=O)[C@@H]1C=C2c3cccc4[nH]cc(c34)C[C@H]2N(C)C1	+
Cc1c2ccncc2c(C)c2c1[nH]c1ccccc12	+
O=C(Nc1ccccc1)N1Cc2ccccc2-n2cccc2C1c1ccccc1 (stereo not given)	i
Cc1ccc(CNC(=O)N2Cc3ccccc3-n3cccc3C2c2ccccc2C)cc1 (stereo not given)	i
Cc1[nH]c2ccc(Cl)cc2c1CCN(C)C	+
COc1cc(NC(=O)N2Cc3ccccc3-n3cccc3C2c2ccc(C)cc2)cc(OC)c1 (stereo not given)	i
